This is a sample that favours compounds with a hit; in the whole collection about 2.8% have one here.
IP6K1 inh – inhibitors of human IP6K1; Q92551; IP6K1 kinase, ADP-Glo luminescence, 2 h; hits give low values; activity change, % (series mostly up to about 58 µM); AID 1645851; 0.81% of 140,000 active; in the data active = activity change below about -25%; note: % is set by controls: 0 for no effect and ±100 for the full control effect
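ADP-Glo luminescence measures ADP made by human IP6K1 during a 2 h RT reaction with ATP/IP6 (mix at 1.3 mM/130 uM); top library doses 57.5 and 19.1 uM final.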
KDM5B inhibitor – inhibitors of human KDM5B histone demethylase | Potency, µM (doses to about 57.7 µM), actives largely listed as inhibitors | KDM5B demethylase, FDH-coupled NADH fluorescence (FDH is formaldehyde dehydrogenase) | Q9UGL1 | 2.6% of 220,000 active; note: potency is the fitted concentration of half-maximal effect; 0% is about no effect; nearly all actives have a fitted effect of over 70% in size
Target sequence (Q9UGL1 whole entry, looked up): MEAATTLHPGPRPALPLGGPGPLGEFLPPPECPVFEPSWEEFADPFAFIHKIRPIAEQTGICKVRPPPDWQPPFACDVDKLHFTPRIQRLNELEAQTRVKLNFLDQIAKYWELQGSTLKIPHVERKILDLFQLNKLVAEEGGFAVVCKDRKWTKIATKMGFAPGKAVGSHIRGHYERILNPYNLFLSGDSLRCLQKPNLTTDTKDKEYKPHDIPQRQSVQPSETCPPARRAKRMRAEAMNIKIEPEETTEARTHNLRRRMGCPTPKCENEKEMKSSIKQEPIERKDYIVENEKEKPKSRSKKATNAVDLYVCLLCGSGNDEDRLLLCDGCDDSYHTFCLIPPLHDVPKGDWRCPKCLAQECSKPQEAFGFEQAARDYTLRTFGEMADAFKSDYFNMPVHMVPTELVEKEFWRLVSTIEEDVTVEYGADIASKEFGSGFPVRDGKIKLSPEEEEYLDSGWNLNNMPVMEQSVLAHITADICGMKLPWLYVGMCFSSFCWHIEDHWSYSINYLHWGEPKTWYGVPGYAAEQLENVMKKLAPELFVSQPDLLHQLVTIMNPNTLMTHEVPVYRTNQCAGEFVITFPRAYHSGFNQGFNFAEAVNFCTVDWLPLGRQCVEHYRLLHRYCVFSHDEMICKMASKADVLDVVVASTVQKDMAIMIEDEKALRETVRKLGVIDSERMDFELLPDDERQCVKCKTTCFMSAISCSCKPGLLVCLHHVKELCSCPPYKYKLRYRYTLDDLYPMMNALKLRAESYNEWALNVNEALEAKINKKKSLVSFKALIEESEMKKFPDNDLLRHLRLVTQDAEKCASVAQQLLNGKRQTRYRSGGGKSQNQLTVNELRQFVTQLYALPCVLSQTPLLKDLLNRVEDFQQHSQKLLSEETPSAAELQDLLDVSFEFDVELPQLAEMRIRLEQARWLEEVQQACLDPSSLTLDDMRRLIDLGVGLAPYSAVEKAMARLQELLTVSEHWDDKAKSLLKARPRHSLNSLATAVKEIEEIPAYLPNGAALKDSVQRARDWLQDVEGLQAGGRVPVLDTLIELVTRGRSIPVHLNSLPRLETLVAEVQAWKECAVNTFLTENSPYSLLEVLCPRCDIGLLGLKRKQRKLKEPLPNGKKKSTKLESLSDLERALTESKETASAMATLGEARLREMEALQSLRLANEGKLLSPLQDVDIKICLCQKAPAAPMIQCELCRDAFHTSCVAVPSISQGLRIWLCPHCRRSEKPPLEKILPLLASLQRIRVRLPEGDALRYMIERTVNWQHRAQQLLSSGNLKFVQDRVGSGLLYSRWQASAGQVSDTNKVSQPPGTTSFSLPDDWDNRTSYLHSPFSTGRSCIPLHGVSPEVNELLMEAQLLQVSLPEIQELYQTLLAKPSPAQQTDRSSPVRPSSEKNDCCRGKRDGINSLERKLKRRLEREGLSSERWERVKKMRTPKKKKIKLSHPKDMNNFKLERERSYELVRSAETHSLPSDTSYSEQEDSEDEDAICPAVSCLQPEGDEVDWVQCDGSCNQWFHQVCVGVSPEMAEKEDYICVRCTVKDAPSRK
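Measured: NADH fluorescence change, 30 min, RT. System: KDM5BΔAP 200 nM final, H3K4me3 peptide, α-KG, Fe(II), ascorbate, NAD⁺ plus FDH, pH 7.5 HEPES. Compounds: titrated, 10 min pre-incubation with enzyme.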
SNCA expr inh – inhibitors of alpha-synuclein (SNCA) gene expression. HEK-293 SNCA-luciferase knock-in, luminescence, 24 h. 0.17% of 140,000 active. Potency, µM (series often up to 57.2 µM), inactives show at the highest dose activity change, negative = inhibition, usual class: inhibitors. AID 1671194;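 note: potency is the fitted concentration of half-maximal effect; plate controls were DMSO cells for no effect and cell-free wells for full effect; nearly all actives have a fitted effect of over 45% in size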
HEK293 viab – reduces viability of HEK-293 SNCA reporter cells. Potency, µM (titrated, usually from 57.1 µM), for the others: at the highest dose activity change, negative = cytotoxicity, most hits filed as cytotoxic. HEK-293-SNCA-luc viability, GF-AFC fluorescence, 24 h. AID 1671193. 0.12% of 150,000 active;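 note: potency is the fitted concentration of half-maximal effect; 0% = DMSO-treated cells and -100% = medium-only wells without cells; nearly all actives have a fitted effect of over 30% in size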
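Cytotoxicity counterscreen: after 24 h compound treatment of genome-edited SNCA-luciferase HEK-293 cells, live-cell protease substrate GF-AFC read by fluorescence after 30 min; activity scaled between DMSO (0%) and medium-only (-100%), curves Hill-fitted.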
* hit, by the source's call; i = inactive; u = inconclusive; x = no result shown; [ ] = dose if it differs, or a comment. Unless noted, calls come from the whole dose curve; as a rule, active = well fitted curve in the direction sought with a large enough effect; inconclusive = small, poorly fitted or top-dose-only effect, or another doubt; inactive = no such curve, though single readings can be large; an effect the other way counts as inactive or inconclusive.

SMILES | IP6K1 inh | KDM5B inhibitor | SNCA expr inh | HEK293 viab
CCOC(=O)c1c(C)[nH]c(C)c1S(=O)(=O)N(C)CC(=O)Nc1cc(Cl)ccc1OC | -27.9* | i | -10.1% | -11.2%
CCOC(=O)N1CCC(N2CCc3nc(-c4ccc(Cl)cc4)[nH]c3C2)C1 (configuration not stated) | 13.3 | 22.4µM* | 24.4% | -5.6%
C=Cc1ccc(Cn2c(C(=O)O)c(CNCCc3ccccc3)c3ccc(C)cc32)cc1 | -4.2 | u | u | 28.2µM*
COCCNc1ccc(-c2noc([C@@H]3CCCN3C3CCOCC3)n2)cn1 | 13.4 | u | 1.7%[87.6 µM] | -6.6%[87.6 µM]
Cc1ccc2[nH]c(=O)c(CCC(=O)NC3CCN(Cc4ccccc4)CC3)cc2c1 | 27.6 | 25.1µM* | 4.9% | 5.6%
COCc1ccc2c(c1)c(OC(C)(C)C(=O)NCC[S+](C)(=O)[O-])nn2Cc1ccccc1 | 4.6 | 28.2µM* | 49.2% | 10.6%
COCCN1CCC2(C1)CN(C)c1ccc(C(=O)NCC3CC3)cc12 (configuration not stated) | -2.9 | 35.5µM* | 14.3%[87.6 µM] | 1.7%[87.6 µM]
c1ccc(CCN2CCNc3cc(NCc4cccnc4)ncc3C2)cc1 | -20.3 | 35.5µM* | -25.3%[87.6 µM] | -16.6%[87.6 µM]
CCN(C(=O)Cn1cccc1-c1nc(-c2ccccc2)no1)c1cccc(C)c1 | -3.1 | u | -25.0% | -7.7%
Cc1nc(-c2ccc(F)cc2)n(Cc2nc(-c3ccc(OC(C)C)cc3)oc2C)c(=O)c1CCO | -1.9 | 15.8µM* | 18.6% | 4.9%
CN(C)C[C@@H]1CN(c2ncccn2)C[C@H]1NC(=O)CCn1cccn1 | 6.0 | 28.2µM* | 2.6% | 0.8%
CCCc1cc(=O)[nH]c(-n2nc(C)cc2NC(=O)CCc2ccccc2)n1 | x | i | x | x
O=C(c1cccnc1)N1CCN(c2nnc3ccc(Cl)cn23)CC1 | 6.6 | 15.8µM* | -3.1% | 4.4%
COc1ccc(C(=O)N[C@H]2C[C@H]3C(=O)Nc4ccc(-c5cccs5)cc4C(=O)N3C2)cc1 | -0.8 | 35.5µM* | -27.8% | u
CC1=C[C@@H](CN(C)Cc2cccnc2)[C@H](C(C)C)C[C@H]1Cc1nnc(-c2ccc([N+](=O)[O-])cc2)o1 | 15.6 | 12.6µM* | -11.1% | u
COc1ccccc1C1CC(=O)NC(C)=C1C(=O)OC1CCCCCC1 (configuration not stated) | 19.8 | i | -1.0% | 4.1%
CCCN(Cc1ccncc1)C(=O)c1cnc(-c2ccccn2)[nH]c1=O | -0.1 | 10µM* | u | -25.8%
COc1ccccc1/C=C1\Oc2cc(OS(=O)(=O)c3ccc(C)cc3)ccc2C1=O | x | i | x | x
CCOc1cc(C2c3c(oc4ccc(F)cc4c3=O)C(=O)N2Cc2ccco2)ccc1O (configuration not stated) | -6.4 | i | 13.7% | u
O=C1NCCCCCN(C(=O)c2ccc(Cn3ccnc3)o2)[C@H]2CCC[C@@H]12 | -7.9 | i | -21.1% | 0.8%
COc1cccc(CN2CC3(CCN(C)C3)c3cc(C(=O)NC4CCCCC4)ccc32)c1 (configuration not stated) | -1.8 | 35.5µM* | u | -7.0%[87.6 µM]
c1cc(-c2noc([C@@H]3Cc4nc[nH]c4CN3CC3CCCCC3)n2)ccn1 | 3.1 | 35.5µM* | 9.1%[87.6 µM] | -7.2%[87.6 µM]
O=C(Nc1ccccc1N1CCCC1)c1cc(Cl)c2c(c1)OCCO2 | x | i | x | x
CC(=O)N1CCC(C(=O)NCc2ccccc2)(N(C(=O)c2ccc(C)cc2)c2ccccc2F)CC1 | x | i | x | x
Cc1nn2c(c1-c1ccccc1OCc1ccccc1)N(CC1CC1)CCC2 | 14.8 | 35.5µM* | u | 10µM*
SMILES | IP6K1 inh | KDM5B inhibitor | SNCA expr inh | HEK293 viab
O=C(NCCC1=CCCCC1)C1CC(=O)N(c2n[nH]c3ccccc23)C1 (configuration not stated) | -1.1 | 25.1µM* | 24.4% | 6.8%
CSCCNC(=O)c1nc2sccn2c1Br | 3.8 | i | 96.6%[87.6 µM] | -0.5%[87.6 µM]
COc1ccc(-c2ccc3nnc(CNC(=O)CCc4cccc(OC)c4)n3n2)cc1 | 8.1 | u | 11.8% | -13.8%
CC(=O)c1ccc(NC(=O)C(C)Sc2ncnc3ccccc23)cc1 (configuration not stated) | x | i | x | x
COCCNC(=O)c1ccc2nnc(-c3cncc(Cl)c3)n2c1 | 12.0 | 100µM* | 24.5% | 3.8%
Cc1noc(-c2ccc3c(c2)OCO3)c1C(=O)NCCC(c1ccccc1)c1ccccc1 | 14.0 | 20µM* | -8.4% | 17.9%
COc1cccc(NC(=O)c2cc3c(N(C)Cc4ccccc4)nc(C)cn3n2)c1 | 8.3 | 28.2µM* | 5.9% | -9.9%
CCn1cc2c3c(cccc31)CN(C(=O)c1ccc(OC)c(F)c1)CC2 | 3.8 | 31.6µM* | -0.9% | 0.0%
Cc1ccc(C(=O)N2CCC3(CC2)N=C(c2cccc(Br)c2)NO3)cc1 | -13.0 | 31.6µM* | 14.7% | -2.6%
Cc1cc(O)c(C(C)C)cc1NC(=O)Nc1cccc2ccccc12 | x | i | x | x
O=C(O)C[C@@H]1CCN(C(=O)Cc2ccccc2)C[C@@H]1CCN(CCN1CCOCC1)c1ccccc1 | -12.0 | u | 4.1% | 3.1%
CN(C)CC(=O)N1CCC2(C1)CN(C)c1ccc(C(=O)NCc3ccccc3)cc12 (configuration not stated) | 7.0 | 35.5µM* | -1.6%[87.6 µM] | -2.5%[87.6 µM]
Cc1noc([C@@H]2CN(Cc3ccccc3C)C[C@H]2CO)n1 | -9.4 | i | 1.2% | -8.1%
Cc1ccc(-c2ccc3nnc(CNC(=O)Cc4cccc(C)c4)n3n2)cc1 | -13.7 | u | -8.5% | -8.0%
COCCCNC(=O)N[C@@H]1CN(c2ncccn2)C[C@H]1CN(C)C | 26.1 | 31.6µM* | -25.9% | -2.3%
O=C(c1ccn(C(F)F)n1)N1CCc2nc(-c3ccc(Cl)cc3)[nH]c2C1 | 0.0 | i | 27.3% | -10.8%
c1ccc(-c2ccnc3nc(C4CC4)nn23)cc1 | 6.9 | 28.2µM* | 9.6% | 12.5%
COc1ccccc1-c1nnc2ccc(C(=O)NCc3ccc(F)c(F)c3)cn12 | 8.2 | x | -13.7% | 2.3%
Cc1ccc(CNC(=O)c2cc3c(N(C)Cc4ccccc4)nc(C)cn3n2)cc1 | 4.1 | 28.2µM* | 3.4% | 3.9%
COCCCn1c(C)cc(C(=O)N2CCCC(CO)CCNC(=O)CC2)c1C (configuration not stated) | -10.1 | i | -7.4% | 5.7%
COc1ccc(-c2nnc3ccc(NC(C)C)nn23)nc1 | -9.5 | u | 14.3%[87.6 µM] | 1.3%[87.6 µM]
COc1ccc(-c2ccc3nnc(CNC(=O)c4nccc5ccccc45)n3n2)cc1 | -2.7 | u | -13.4% | -9.1%
Fc1ccccc1-c1cnc2n[nH]c(-c3ccccc3)c2n1 | 6.1 | 31.6µM* | u | -13.1%[87.6 µM]
CN1Cc2cccn2CC1CNC(=O)c1cc(CN2CCOCC2)on1 (configuration not stated) | -0.7 | 17.8µM* | 24.3% | 6.5%
CN(C)C(=O)Cc1c[nH]c2ncc(-c3cnn(C)c3)cc12 | -14.9 | 39.8µM* | 11.0%[87.6 µM] | -3.8%[87.6 µM]
CN1Cc2cccn2CC1CNC(=O)c1nccn1C (configuration not stated) | -1.0 | 14.1µM* | -0.1% | -14.2%
